In PubChem BioAssay AID1159580 (chemical genetic matrix, 2015):
Among all 5,500 compounds or so, about 2,000 (36%) were called active. Another 18% or so got no clear call; they are omitted. Cut-off read from the data, not from the text of the source: active = normalized growth mostly below about 0.91 (no sharp cut-off); inconclusive = no clear call, values can overlap the other calls; inactive = mostly above about 0.92. Some of the results follow.

Test: chemical genetic growth profiling, strain panel (AID 1159580);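 note: tested at 20 µM; growth read once vehicle control cultures reached saturation at 30 °C; 1 = growth at the plate median or of vehicle wells; lower values mean less growth of the strain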
Conditions: S. cerevisiae deletion strains, growth OD
[1] = locus YAL040C, strain CLN3, active compounds read low
[2] = locus YCL061C, strain MRC1 (second series), active compounds read low
[3] = locus YDR363W, strain ESC2, active compounds read low
[4] = locus YER002W, strain NOP16, active compounds read low
[5] = locus YGR229C, strain SMI1, active compounds read low
[6] = locus YMR307W, strain GAS1, active compounds read low
[7] = locus YNL175C, strain NOP13, active compounds read low
[8] = locus YNL197C, strain WHI3, active compounds read low
[9] = locus YNL224C, strain SQS1, active compounds read low
[10] = locus YOR083W, strain WHI5 (second series), active compounds read low

Measured: normalized growth

CN[C@H](CC(C)C)C(=O)N[C@H]1C(=O)N[C@@H](CC(N)=O)C(=O)N[C@H]2C(=O)N[C@H]3C(=O)N[C@H](C(=O)N[C@H](C(=O)O)c4cc(O)cc(O)c4-c4cc3ccc4O)[C@H](O)c3ccc(c(Cl)c3)Oc3cc2cc(c3O[C@@H]2O[C@H](CO)[C@@H](O)[C@H](O)[C@H]2O[C@H]2C[C@](C)(N)[C@H](O)[C@H](C)O2)Oc2ccc(cc2Cl)[C@H]1O
inactive: [1] 0.985 | [2] 1.01 | [3] 1.01 | [4] 1.01 | [5] 1.03 | locus YMR263W, strain SAP30, active compounds read low 0.997 | [6] 1 | locus YNL153C, strain GIM3, active compounds read low 0.984 | [7] 1.01 | [8] 1.03 | [9] 0.991 | [10] 0.985

CCCN(CCC)CCc1cccc2c1CC(=O)N2
inactive: locus YAL021C, strain ccr4, active compounds read low 0.978 | locus YAL026C, strain drs2, active compounds read low 0.979 | locus YAL030W, strain snc1, active compounds read low 0.981 | [1] 1.03 | locus YBL061C, strain skt5, active compounds read low 0.963 | locus YBR009C, strain hhf1, active compounds read low 0.984 | locus YBR023C, strain chs3, active compounds read low 0.962 | locus YBR171W, strain sec66, active compounds read low 0.96 | locus YBR231C, strain swc5, active compounds read low 0.99 | locus YBR279W, strain paf1, active compounds read low 0.977 | locus YCL011C, strain gbp2, active compounds read low 0.981 | locus YCL016C, strain dcc1, active compounds read low 0.964 | [2] 0.997 | locus YCL061C, strain MRC1, active compounds read low 0.965 | locus YCL069W, strain vba3, active compounds read low 0.966 | locus YCR088W, strain abp1, active compounds read low 0.969 | locus YDL005C, strain med2, active compounds read low 0.977 | locus YDL040C, strain nat1, active compounds read low 0.977 | locus YDR001C, strain nth1, active compounds read low 0.968 | locus YDR069C, strain doa4, active compounds read low 0.983 | locus YDR137W, strain rgp1, active compounds read low 0.951 | locus YDR159W, strain sac3, active compounds read low 0.966 | locus YDR195W, strain ref2 0.949 | locus YDR297W, strain sur2, active compounds read low 0.978 | locus YDR334W, strain swr1, active compounds read low 0.954 | locus YDR335W, strain msn5, active compounds read low 0.969 | [3] 1.03 | locus YDR392W, strain spt3, active compounds read low 0.96 | locus YEL003W, strain gim4, active compounds read low 0.973 | locus YEL037C, strain rad23, active compounds read low 0.971 | locus YEL061C, strain CIN8 (second series), active compounds read low 0.981 | [4] 1.02 | locus YER015W, strain faa2, active compounds read low 0.987 | locus YER016W, strain bim1, active compounds read low 0.975 | locus YER111C, strain swi4, active compounds read low 0.955 | locus YER155C, strain BEM2 (second series), active compounds read low 0.959 | locus YFR010W, strain ubp6, active compounds read low 0.967 | locus YGL167C, strain pmr1, active compounds read low 0.963 | locus YGL173C, strain kem1, active compounds read low 0.969 | locus YGL227W, strain vid30, active compounds read low 0.972 | locus YGL240W, strain doc1, active compounds read low 0.991 | locus YGL253W, strain hxk2, active compounds read low 0.993 | locus YGR078C, strain PAC10, active compounds read low 0.988 | [5] 1.04 | locus YHR013C, strain ard1, active compounds read low 0.94 | locus YHR027C, strain rpn1, active compounds read low 0.959 | locus YHR030C, strain SLT2, active compounds read low 0.947 | locus YHR079C, strain IRE1, active compounds read low 0.941 | locus YHR142W, strain chs7, active compounds read low 0.952 | locus YJL092W, strain hpr5, active compounds read low 0.966 | locus YJL095W, strain BCK1 (second series), active compounds read low 0.972 | locus YJL095W, strain BCK1, active compounds read low 1.01 | locus YJL115W, strain asf1, active compounds read low 0.958 | locus YJL129C, strain trk1, active compounds read low 0.973 | locus YJL154C, strain vps35, active compounds read low 0.974 | locus YJL164C, strain tpk1, active compounds read low 0.981 | locus YJL166W, strain qcr8, active compounds read low 0.988 | locus YJL187C, strain SWE1, active compounds read low 0.976 | locus YJR066W, strain TOR1, active compounds read low 0.94 | locus YJR075W, strain HOC1, active compounds read low 1.01 | locus YKL160W, strain elf1, active compounds read low 0.978 | locus YKR026C, strain gcn3, active compounds read low 0.968 | locus YKR091W, strain srl3, active compounds read low 0.983 | locus YLL001W, strain dnm1, active compounds read low 0.977 | locus YLL026W, active compounds read low 0.981 | locus YLL041C, strain sdh2, active compounds read low 0.974 | locus YLR027C, strain aat2, active compounds read low 0.972 | locus YLR113W, strain HOG1, active compounds read low 1.03 | locus YLR221C, strain rsa3, active compounds read low 0.975 | locus YLR258W, strain gsy2, active compounds read low 0.979 | locus YLR262C, strain YPT6 (second series), active compounds read low 0.976 | locus YLR320W, strain mms22, active compounds read low 0.969 | locus YLR342W, strain FKS1, active compounds read low 0.981 | locus YLR357W, strain rsc2, active compounds read low 0.961 | locus YLR370C, strain arc18, active compounds read low 0.96 | locus YLR384C, strain iki3, active compounds read low 0.969 | locus YML120C, strain ndi1, active compounds read low 0.972 | locus YMR058W, strain fet3, active compounds read low 0.977 | locus YMR125W, strain sto1, active compounds read low 0.967 | locus YMR129W, active compounds read low 0.969 | locus YMR205C, strain PFK2, active compounds read low 0.965 | locus YMR231W, strain pep5, active compounds read low 0.975 | [6] 0.95 | locus YNL071W, strain lat1, active compounds read low 0.984 | locus YNL128W, strain TEP1, active compounds read low 0.989 | [7] 1.01 | locus YNL183C, strain NPR1, active compounds read low 0.966 | [8] 0.999 | locus YNL209W, strain ssb2, active compounds read low 0.97 | [9] 0.988 | locus YNL248C, strain rpa49, active compounds read low 0.955 | locus YNL322C, strain KRE1 (second series), active compounds read low 0.985 | locus YNL322C, strain KRE1, active compounds read low 1.01 | locus YNR049C, strain mso1, active compounds read low 0.966 | locus YOR001W, strain rrp6, active compounds read low 0.972 | locus YOR070C, strain gyp1, active compounds read low 0.974 | locus YOR080W, strain dia2, active compounds read low 0.957 | [10] 1 | locus YOR083W, strain WHI5, active compounds read low 0.975 | locus YOR106W, strain vam3, active compounds read low 0.977 | locus YOR231W, strain MKK1, active compounds read low 0.978 | locus YOR265W, strain rbl2, active compounds read low 0.972 | locus YOR270C, strain vph1, active compounds read low 0.944 | locus YOR290C, strain snf2, active compounds read low 0.953 | locus YPL051W, strain arl3, active compounds read low 0.975 | locus YPL078C, strain atp4, active compounds read low 0.969 | locus YPL106C, strain sse1, active compounds read low 0.99 | locus YPL240C, strain hsp82, active compounds read low 0.976 | locus YPL241C, strain CIN2, active compounds read low 1 | locus YPL256C, strain CLN2, active compounds read low 0.943
